# Measured values from PubChem BioAssay (NCI).
# This is part of a sample that, as a whole, favours compounds with a hit. Of some 79,000 tested, about 15% had one in any assay. Unmarked numbers belong to inactive results. Calls of active or inactive are those of the source. No stated cut-off is given here; in the data, active means growth inhibition above about 70%; inactive means the rest.
# Columns and labels:
# [1] = NCI Yeast Anticancer Drug Screen. Data for the rad50 strain (AID 155);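 further: 0% = growth of vehicle-only cultures of the same strain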; details: S. cerevisiae rad50 strain growth inhibition, active compounds read high
# Outline: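 Relative growth inhibition (compound vs vehicle) was measured in yeast with a defined repair-gene alteration.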
# [2] = NCI Yeast Anticancer Drug Screen. Data for the mec2-1 strain (AID 157); details: S. cerevisiae mec2-1 strain, active compounds read high
# Outline: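 Mutant yeast (mec2-1) grown with compound; growth inhibition relative to vehicle control reported.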
# [3] = NCI Yeast Anticancer Drug Screen. Data for the sgs1 mgt1 strain (AID 161);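 further: 0% = growth of cultures given vehicle only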; details: S. cerevisiae sgs1 mgt1 strain, active compounds read high
# Outline: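 Percent growth inhibition was derived by comparing compound-exposed mutant yeast with vehicle-exposed cultures. The strain carries alterations in DNA damage repair.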
# [4] = NCI Yeast Anticancer Drug Screen. Data for the cln2 rad14 strain (AID 165);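 further: 0% = growth equal to vehicle treated cultures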; details: S. cerevisiae cln2 rad14 strain, active compounds read high
# Outline: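 Readout is yeast growth inhibition versus vehicle-treated controls, using a strain with cln2 and rad14 alterations exposed to compound.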
# [5] = NCI Yeast Anticancer Drug Screen. Data for the bub3 strain (AID 167); details: S. cerevisiae bub3 mutant strain, active compounds read high
# Outline: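 Screening used yeast with an engineered genetic alteration affecting cell cycle control. Compound-exposed cultures were compared with vehicle cultures, and reduced growth was taken as inhibition.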
# [6] = NCI Yeast Anticancer Drug Screen. Data for the mlh1 rad18 strain (AID 175); details: S. cerevisiae mlh1 rad18 strain growth inhibition, active compounds read high
# Outline: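 Genetically defined yeast (DNA repair-deficient) exposed to compounds; growth inhibition determined relative to vehicle.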
# [7] = at 5.0 µM (retest, dose inferred, filed as 0.5)
# [8] = at 50.0 µM (retest, dose inferred, filed as 5.0)
Compound,"growth inhibition [1, 7]","growth inhibition [1, 8]",growth inhibition ([1]; at 50.0 µM),"growth inhibition [2, 7]","growth inhibition [2, 8]",growth inhibition ([2]; at 50.0 µM),"growth inhibition [3, 7]","growth inhibition [3, 8]",growth inhibition ([3]; at 50.0 µM),"growth inhibition [4, 7]","growth inhibition [4, 8]",growth inhibition ([4]; at 50.0 µM),"growth inhibition [5, 7]","growth inhibition [5, 8]",growth inhibition ([5]; at 50.0 µM),"growth inhibition [6, 7]","growth inhibition [6, 8]",growth inhibition ([6]; at 50.0 µM)
S=c1[nH]c2ccccc2s1.[Pb],-11%,16%,93.7% (active),-1%,6%,94.8% (active),0%,8%,95.5% (active),-10%,-11%,64.2%,-4%,-7%,94% (active),-5%,-8%,90.9% (active)
Clc1nc(Cl)nc(Nc2ccccc2Cl)n1,67%,96% (active),99% (active),40%,97% (active),96.7% (active),53%,98% (active),98.9% (active),21%,97% (active),95.8% (active),82% (active),99% (active),98.6% (active),24%,95% (active),97.2% (active)
Cc1cc(OC(=O)N(CCCl)CCCl)c(C(C)C)cc1N=O,19%,91% (active),97.3% (active),20%,97% (active),97.5% (active),17%,96% (active),78.5% (active),10%,92% (active),97.2% (active),1%,94% (active),18.8%,33%,97% (active),97.7% (active)
O=P(c1ccccc1)(c1ccccc1)c1ccccc1.[Cl][Sn]([c]1ccccc1)([c]1ccccc1)[c]1ccccc1,99% (active),98% (active),99.6% (active),97% (active),98% (active),99.7% (active),99% (active),99% (active),99.7% (active),99% (active),98% (active),99.1% (active),99% (active),98% (active),99.3% (active),99% (active),99% (active),99.5% (active)
Cc1ccc(C(=O)C2C(c3ccccc3)N2C2CCCCC2)cc1 (stereo not given),0%,95% (active),11.1%,-8%,88% (active),7.95%,-1%,89% (active),57.5%,-20%,96% (active),0.3%,-8%,85% (active),19.8%,2%,92% (active),71.6% (active)
CC(=O)[O-].O=C([CH-]C(=O)c1ccccc1)c1ccccc1.O=C([CH-]C(=O)c1ccccc1)c1ccccc1.[Dy+3],44%,99% (active),91.5% (active),35%,99% (active),93.2% (active),44%,100% (active),93.4% (active),–,–,–,57%,96% (active),92.1% (active),50%,98% (active),91.3% (active)
[Se]C1=NCCN1,6%,53%,94.6% (active),7%,34%,92.3% (active),3%,39%,95.6% (active),6%,48%,77.8% (active),–,–,–,6%,89% (active),92.2% (active)
C1CCC(NCC2CCCO2)CC1 (stereo not given),-12%,1%,77.5% (active),-10%,-21%,71% (active),-1%,-9%,79.5% (active),25%,30%,76.3% (active),-2%,17%,77.8% (active),-4%,-31%,58.3%
CC(c1ccccc1)N1O[C@]12CC[C@@]1(C)C(CCCC13OCCO3)C2 (stereo not given in full),88% (active),97% (active),92% (active),97% (active),99% (active),94% (active),36%,97% (active),92.2% (active),95% (active),98% (active),91.2% (active),94% (active),98% (active),91% (active),93% (active),97% (active),91.5% (active)
O=C(O)C(Br)C(Br)C(=O)O.[Ag] (stereo not given),99% (active),99% (active),98.8% (active),100% (active),100% (active),99.3% (active),99% (active),100% (active),98.7% (active),97% (active),99% (active),99.1% (active),–,–,–,99% (active),99% (active),99.2% (active)
CC(=O)[O][Hg][c]1c(C)c(C)cc(C)c1C,99% (active),96% (active),90.1% (active),100% (active),98% (active),91.2% (active),99% (active),98% (active),87.7% (active),99% (active),98% (active),85.7% (active),99% (active),97% (active),84.2% (active),99% (active),96% (active),76.2% (active)
CC(=O)[O-].CC(=O)[O-].O=C([CH-]C(=O)c1ccccc1)c1ccccc1.[Nd+3].[OH3+],33%,33%,91.6% (active),27%,27%,91.9% (active),30%,30%,93% (active),–,–,–,27%,27%,91% (active),24%,24%,88.8% (active)
N#C[S-].[La+3].c1ccc(-c2ccccn2)nc1.c1ccc(-c2ccccn2)nc1.c1ccc(-c2ccccn2)nc1,61%,98% (active),91.5% (active),41%,99% (active),93.8% (active),46%,99% (active),93% (active),33%,90% (active),91.9% (active),60%,99% (active),92% (active),56%,99% (active),91.3% (active)
CC(=O)[O-].O=C([CH-]C(=O)c1ccccc1)c1ccccc1.O=C([CH-]C(=O)c1ccccc1)c1ccccc1.[Y+3],35%,35%,91.4% (active),19%,19%,93.7% (active),42%,42%,93.6% (active),–,–,–,–,–,–,13%,13%,90.5% (active)
CC[CH2][Pb]([CH2]CC)([CH2]CC)[O]C(C)=O,54%,79% (active),91% (active),50%,75% (active),92.7% (active),100% (active),100% (active),93.8% (active),73% (active),100% (active),91.3% (active),–,–,–,49%,67%,91.3% (active)
O=C([CH-]C(=O)c1ccccc1)c1ccccc1.O=C([CH-]C(=O)c1ccccc1)c1ccccc1.O=C([CH-]C(=O)c1ccccc1)c1ccccc1.[Nd+3].[OH3+],49%,99% (active),91.8% (active),43%,100% (active),93.8% (active),55%,100% (active),93.8% (active),–,–,–,61%,99% (active),92.5% (active),60%,100% (active),91.2% (active)
CC(=N\O)/C(C)=N/O.CC(=N\O)/C(C)=N/O.CC(=N\O)/C(C)=N/O.CC(=N\O)/C(C)=N/O.[CH3-].[CH3-].[Co].[Co],15%,25%,46.5%,8%,17%,24.6%,21%,18%,30.1%,11%,24%,2.8%,-1%,13%,-12.7%,14%,39%,63.6%
CCOP(=O)(OCC)/C(C#N)=C/c1ccc(Br)cc1,-14%,95% (active),92.3% (active),-14%,97% (active),94% (active),-18%,95% (active),92.8% (active),-20%,96% (active),91.6% (active),11%,97% (active),91.8% (active),-19%,97% (active),92% (active)
O=C([CH-]C(=O)c1ccccc1)c1ccccc1.O=C([CH-]C(=O)c1ccccc1)c1ccccc1.O=C([CH-]C(=O)c1ccccc1)c1ccccc1.[OH3+].[Y+3],46%,99% (active),91.6% (active),42%,100% (active),93.5% (active),53%,100% (active),94.1% (active),–,–,–,63%,84% (active),92.5% (active),56%,100% (active),91.5% (active)
O=C([CH-]C(=O)c1ccccc1)c1ccccc1.O=C([CH-]C(=O)c1ccccc1)c1ccccc1.O=C([CH-]C(=O)c1ccccc1)c1ccccc1.[Cl-].[Zr+4],36%,89% (active),87.5% (active),38%,83% (active),67.3%,45%,93% (active),86.7% (active),–,–,–,62%,93% (active),89.7% (active),29%,93% (active),87.8% (active)
